Screening results as filed in PubChem BioAssay.
Luc counter = Kinase-Glo luciferase inhibition (counter-screen). Q27757. Kinase-Glo luciferase, ATP luminescence, 8 min. Potency, µM (series often up to 38.3 µM), inactives show at the highest dose activity change, negative = inhibition, usual class: inhibitors. hit rate 0.28% among 200,000; also: nearly all actives have a fitted effect of over 60% in size
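Recombinant Kinase-Glo luciferase, 10 uM ATP (linear range), luciferin; imidazole pH 7.2 / KCl / MgCl2 / Tween / BSA buffer; 8 min RT; luminescence.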
RORgamma inh = ROR gamma (mouse) transcription inhibition; Potency, µM (series often up to 53.6 µM), for inactives: at the highest dose activity change, negative = inhibition, most hits filed as inhibitors; P51450; hit rate 5.4% among 310,000; Drosophila S2 Gal4-RORgamma UAS-luciferase reporter, 20 h; also: nearly all actives have a fitted effect of over 60% in size
Target sequence (P51450 whole entry, looked up, the tested form may be a part): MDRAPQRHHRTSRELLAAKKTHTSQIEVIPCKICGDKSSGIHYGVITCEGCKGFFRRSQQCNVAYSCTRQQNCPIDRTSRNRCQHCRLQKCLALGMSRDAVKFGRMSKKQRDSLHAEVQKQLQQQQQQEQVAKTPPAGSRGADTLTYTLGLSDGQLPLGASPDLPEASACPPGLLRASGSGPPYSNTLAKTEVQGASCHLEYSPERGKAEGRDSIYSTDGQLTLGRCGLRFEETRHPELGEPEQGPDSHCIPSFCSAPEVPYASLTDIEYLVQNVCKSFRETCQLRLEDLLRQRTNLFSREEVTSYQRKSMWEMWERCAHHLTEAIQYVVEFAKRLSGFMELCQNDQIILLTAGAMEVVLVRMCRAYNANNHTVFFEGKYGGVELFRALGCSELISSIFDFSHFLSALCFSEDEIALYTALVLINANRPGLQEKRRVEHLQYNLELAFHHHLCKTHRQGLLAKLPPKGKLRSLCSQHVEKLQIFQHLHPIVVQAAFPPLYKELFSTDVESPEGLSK
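A Gal4/UAS one-hybrid system in insect cells: metallothionein-promoter Gal4–ROR gamma fusion plus Photinus luciferase reporter. Copper sulfate 700 uM final, 20 hr ambient incubation, luminescent detection after 10 min with reagent.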
VP16 counter = Gal4-VP16 reporter inhibition counter-screen; Drosophila S2 Gal4-VP16 UAS-luciferase, luminescence, 20 h; Potency, µM (highest dose often 53.6 µM), without a hit: at the top dose activity, negative = inhibition, most hits filed as inhibitors; hit rate 3.5% among 310,000; AID 2546;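 also: Gal4-VP16 expression switched on by copper sulfate through the metallothionein promoter; nearly all actives have a fitted effect of over 50% in size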
Active calls of the source: *; ? = inconclusive; . = no result shown; [ ] = another dose, or the depositor's remark. In the library only some 6.4% were active in any assay of this set; here they are far more common. Calls follow the shape of the dose curve; as a rule, active = well fitted curve in the direction sought with a large enough effect; inconclusive = small, poorly fitted or top-dose-only effect, or another doubt; inactive = no such curve, though single readings can be large; an effect the other way counts as inactive or inconclusive. % is scaled to controls: 0 for no effect and ±100 for the full control effect; potency is read from the fitted curve at half-maximal effect.

SMILES	Luc counter	RORgamma inh	VP16 counter
O=C(Nc1ccc(S(=O)(=O)NCc2ccco2)cc1)C1CCCCC1	2%	?	-15%
CCC(=O)Nc1cnc(NC(=O)c2cccc(F)c2)cc1C	-10%	?	?
Clc1ccc(SCc2nc3ccccc3[nH]2)cc1	-20%	?	?
O=C1N/C(=C\c2ccc(O)cc2)C(=O)c2ccccc21	13µM*	?	10µM*
CN(C)c1ccc(N=C/C=C2/N(C)c3ccccc3C2(C)C)cc1	-3%	-21%	?
COc1ccc(N(C(=O)c2ccco2)C(C(=O)NC2CCCC2)c2ccc(N(C)C)cc2)cc1 (stereo not drawn)	1%	-10%	6%
c1ccc(C(c2ccccc2)c2noc(CN3CCC(c4ccncc4)CC3)n2)cc1	.	-18%	3%
CCN(Cc1cnn(C)c1)Cc1nc(C(c2ccccc2)c2ccccc2)no1	3%	-5%	-11%
CCC1=C2CC[C@H]3C(=O)N(c4ccccc4)C(=O)[C@H]3[C@H]2[C@@]2(Cc3ccccc3)C(=NCCOC)OC(=O)N2C1=O	-2%	12%	-3%
O=C(N/N=C/c1cc(Br)c(O)c(Br)c1O)c1ccc2c(c1)OCCO2	.	4.5µM*	3.2µM*
Cc1ccc(NC(=S)N2CCN(C)CC2)c(C)c1	0%	-17%	-10%
S=C(NCc1ccccn1)Nc1ccccc1	1%	14µM*	?
COc1ccc(CNc2nc3ccccc3n2CCN2CCCCC2)cc1	-2%	16µM*	-5%
Cc1noc(C)c1C(=O)N1CCC2(CC1)CN(c1cccc(-c3ccccc3)c1)C2	-1%	29%	-14%
O=C(CSc1nc2ccccc2[nH]1)c1ccccc1F	.	-14%	5%
CCCOc1cccc(C2C(C(=O)c3ccc(C)o3)=C(O)C(=O)N2c2nc(C)c(C(C)=O)s2)c1 (stereo not drawn)	.	14µM*	-2%
O=S1(=O)c2cccc3cccc(c23)N1CCBr	.	13%	-11%
CC1CCN(CCCn2c(=S)[nH]c3c(sc4ccc([N+](=O)[O-])cc43)c2=O)CC1	-4%	-31%	5%
O=C(/C=C/Nc1ccc(F)c(F)c1)c1ccc(Br)cc1	-2%	10%	-6%
CCc1nnc(NC(=O)c2ccc(S(=O)(=O)N3CCCC(C)C3)cc2)s1 (stereo not drawn)	.	2%	6%
CCNC(=S)N1CCC(NC(=O)C2CCCCC2)CC1	-4%	9%	-2%
O=C(N/N=C\c1ccc(-c2cccc(Cl)c2)o1)C(=O)NC1CCCC1	-2%	1%	-1%
O=C(Nc1cnc2sccn2c1=O)c1ccccc1Cl	?	7.1µM*	?
O=C(N/N=C/c1ccccn1)c1ccccc1	-5%	16%	-12%
Cc1cccc2c(=O)c(C(=O)NCCc3ccccc3)c[nH]c12	.	-14%[1.91 µM]	?
SMILES	Luc counter	RORgamma inh	VP16 counter
c1ccc(CNc2ccc3ccccc3n2)nc1	?	10µM*	?
CCOC(=O)c1ccc(NC(=S)Nc2cccc(C)n2)cc1	0%	0.89µM*	?
Cc1c(C(=O)Nc2ccc3c(c2)OCCO3)cnn1C	.	-35%	-23%
O=C(Nc1ccc(Br)cc1)C1CCN(C(=O)c2ccco2)CC1	.	43%	9%
COc1ccc(-n2nc3c(N4CCC(C(=O)N5CCCCCC5)CC4)nnc(C)c3c2C)cc1	.	-23%	-13%
CCOc1ccc(C(=O)CSCCC(=O)O)cc1	-1%	0.28µM*	0.32µM*
COCC(=O)N(CCc1ccc(OC)cc1)Cc1nc2ccccc2c(=O)[nH]1	0%	5µM*	7.1µM*
O=C1COc2ccc(S(=O)(=O)N3CCCC3)cc2N1	.	0%	-6%
CN(C)C(=O)/C(C#N)=C\c1cc(Br)c(Sc2ccc(Cl)cc2)o1	-2%	?	10µM*
Cc1ccccc1OC(C)C(=O)Nc1ccc2c(c1)OCCO2 (stereo not drawn)	.	11%	27%
Cc1nc(SCC(=O)Nc2cccc(Cl)c2)n[nH]1	1%	0%	4%
Cc1ccc(S(=O)(=O)NNC2CC(=O)N(c3ccc(Br)cc3)C2=O)cc1 (stereo not drawn)	1%	-14%	-1%[10 µM]
Cc1ccc(S(=O)(=O)/N=C(/Nc2ccc3[nH]c(=O)[nH]c3c2)c2ccc(F)cc2)cc1	0%	15%	2%
Cc1cc(C)cc(N2C(=O)CC(Sc3ccccc3C(=O)O)C2=O)c1 (stereo not drawn)	.	?	-17%
S=C(N/N=C/c1ccc(Cl)cc1)N1CCOCC1	-4%	0.35µM*	1.8µM*
FC(F)(F)c1ccccc1-c1nc(Nc2ccncc2)c2ccccc2n1	-2%	11µM*	?
COC(=O)C1=C(C)Nc2nc(SCc3ccccc3)[nH]c(=O)c2C1c1cccs1 (stereo not drawn)	-2%	9%	4%
COCc1nnc(NC(=O)CSc2ccccc2)s1	-6%	?	-27%
CN1C(=O)/C(=C/c2cn(CC(=O)N3CCCCC3)c3ccccc23)NC1=S	.	11µM*	?
Cc1cccc(-n2ncc3c2CCCC3NC(=O)CN2CCOC2=O)c1C (stereo not drawn)	.	36%	2%
COc1ccc(C(=O)Nc2cccnc2Cl)cc1OC	.	-9%	2%
CCn1nnc(NC(=O)c2ccc(C(C)(C)C)cc2)n1	-5%	13µM*	13µM*
O=C(CN(C(=O)CCC(=O)Nc1ccccn1)c1ccc(F)cc1)NCc1ccc(F)cc1	.	8%	-3%
Clc1ccc(-c2nc(-c3cnccn3)no2)cc1	.	-21%	-16%
O=C1CCN(Cc2ccc(O)cc2)CCN1[C@H](CO)c1ccccc1	.	?	7%
SMILES	Luc counter	RORgamma inh	VP16 counter
Cc1cc(SCC(=O)OC/C(O)=C(\C#N)c2nc3ccccc3[nH]2)c(C)cc1Br	-1%	6.3µM*	18µM*
C=C(C(=O)C(C)(C)O)C(O)c1ccc([N+](=O)[O-])cc1 (stereo not drawn)	-2%	-10%	-3%
CN(CC(=O)NC1CCCCCCC1)S(=O)(=O)c1cnc[nH]1	-1%	1%	-2%
CCCCc1ccc(NC(=O)OC)cc1	1%	-7%	0%
COc1ccc(/C=N/NC(=S)Nc2ccccc2)cc1COc1cccc(C)c1C	.	0.35µM*	0.71µM*
O=c1[nH]c(SCc2ccc([N+](=O)[O-])cc2)nc2[nH]ncc12	2%	-16%	22%
Cn1c(SCC(=O)c2ccccc2)nnc1-c1cccs1	.	10%	-5%
CCOC(=O)c1ccc(NC(=O)c2nc[nH]c2C(=O)N[C@@H](C)C(=O)OC(C)(C)C)cc1	.	?	-4%
CCc1ccccc1Nc1ncnc2ccccc12	.	13%	-7%
Cc1ccc2c(c1)sc(=NC(=O)c1cccs1)n2C	?	8.9µM*	7.9µM*
O=C(C#Cc1ccccc1)c1ccc([N+](=O)[O-])cc1	0%	11µM*	7.9µM*
CCOCCCn1c(-c2ccc(Cl)cc2)n[nH]c1=S	22%	5µM*	10µM*
O=C(CCl)Nc1cccc(S(=O)(=O)N2CCCCCC2)c1	.	35µM*	?
O=C(O)CCCNS(=O)(=O)/C=C/c1ccccc1	4%	4%	-2%
CCNc1nc2c(c(=O)[nH]c(=O)n2C)n1CC(C)C	4%	-23%	1%
CCC(=O)c1ccc(OCC(O)Cn2cnc3ccccc32)cc1 (stereo not drawn)	1%	?	-15%
COCCCn1c(-c2ccc(Cl)cc2)n[nH]c1=S	-2%	18µM*	13µM*
